Among all 320,000 compounds or so, about 1,300 (0.41%) were called active. About 3% were inconclusive and are not listed. The rule behind the calls is not given here. Only a sample is shown. Measured potencies and affinities stand elsewhere.
assay: growth inhibition of non-replicating M. tuberculosis (AID 488890); conditions: Mycobacterium tuberculosis non-replicating, at 25 µM, stronger effect = higher value;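 note: plate controls were DMSO cells for no effect and high antibiotic wells for full effect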

Compound	inhibition
O=C(CCSc1ccccc1)NCc1cccnc1	-1.43%
Cc1cc(C)cc(N2C(=O)NC(=O)/C(=C\C=C\c3ccco3)C2=O)c1	2.52%
O=C1NC(=O)N(Cc2ccc(F)cc2)C(=O)/C1=C\C=C\c1ccco1	75.2%
Cc1ccc(N2C(=O)NC(=O)/C(=C\C=C\c3ccco3)C2=O)cc1	18.7%
Cc1ccc(N2C(=O)NC(=O)/C(=C\C=C\c3ccco3)C2=O)cc1C	13%
CN1C(=O)/C(=C/C=C/c2ccco2)C(=O)NC1=S	-21.1%
O=C1NC(=O)N(c2ccccc2)C(=O)/C1=C/C=C/c1ccco1	-12.6%
COc1ccc(NC(=O)CCNS(=O)(=O)c2ccccc2F)cc1S(N)(=O)=O	-0.54%
Cc1ccccc1C1c2[nH]c3ccccc3c2CCN1C(=O)c1ccc(=O)n(C)n1 (centres undefined)	10.8%
CCOC(=O)c1c(C)c(C)n(Cc2ccc(OC)c(OC)c2)c1C	16.5%
Cc1cc(C(=O)COc2ccccc2C(N)=O)c(C)n1C	4.7%
Cc1cc(C(=O)COc2ccccc2C(N)=O)c(C)n1CC1CCCO1 (centres undefined)	-26.6%
CCN(CC(=O)NC(=O)NCc1ccco1)Cc1nc2ccccc2c(=O)[nH]1	12.9%
COCCNC(=O)Cc1c(C)c2c(cc(C)c3c(C(C)(C)C)coc32)oc1=O	26.6%
O=C(CCc1nnc2n(Cc3ccc(F)cc3)c(=O)c3ccccc3n12)N1CCN(c2ccccn2)CC1	-3.25%
O=C(Nc1ccc(Cl)cc1)OCCn1nnnc1C(c1ccccc1)N1CCOCC1 (centres undefined)	4.68%
COc1ccc(S(=O)(=O)N2CCCCC2)cc1NC(=O)c1ccc([N+](=O)[O-])o1	1.5%
O=C(Nc1cc(S(=O)(=O)N2CCOCC2)ccc1N1CCOCC1)c1ccc([N+](=O)[O-])s1	50.4%
Cc1ccc(C(=O)Nc2cccc(S(=O)(=O)N3CCCC3)c2)o1	-4.97%
CCN1CCN(c2ccc(S(=O)(=O)N3CCCCC3)cc2NC(=O)c2ccccc2)CC1	-11.8%
Cc1ccc(NC(=O)c2ccc([N+](=O)[O-])s2)cc1S(=O)(=O)N1CCOCC1	43.2%
O=C(Nc1ccc(S(=O)(=O)N2CCOCC2)cc1)c1ccc(Br)o1	-0.17%
O=C(Nc1ccc(S(=O)(=O)N2CCOCC2)cc1)c1ccc(Cl)s1	5.17%
NS(=O)(=O)c1ccc(NC(=O)c2ccc(S(=O)(=O)N3CCOCC3)o2)cc1	1.05%
CCOc1ccc2oc(C(=O)OCC(=O)NC3CCCC3)c(C)c2c1	9.82%
O=C(c1ccc2c(c1)CCN2S(=O)(=O)c1ccccc1)N1CCN(c2ccc(F)cc2)CC1	18.7%

Compound	inhibition
NC(=O)c1sc2nc(N3CCOCC3)c3c(c2c1N)CCCC3	3.31%
CCN(CC)CCOC(=O)C(Cc1ccco1)Cc1cccc2ccccc12 (centres undefined)	12.1%
COc1ccc2c(c1OC)C(=O)OC2Nc1nc(-c2cc3ccccc3oc2=O)cs1 (centres undefined)	2.83%
COc1cc(S(=O)(=O)N2CCOCC2)cc(C(=O)OCC(=O)NC2CCCCC2)c1OC	-1.4%
O=C(/C=C/c1cc([N+](=O)[O-])ccc1OC(F)F)Nc1cccc(OC(F)F)c1	0.25%
COCCn1c(=NC(=O)CSCC(=O)N2CCOCC2)sc2ccccc21	-8.23%
Cn1cccc1C(=O)OCC(=O)Nc1cccc(S(=O)(=O)N2CCOCC2)c1	-0.69%
COC(=O)C1=C(c2ccc(OC)c(OC)c2)C[C@@H]2CC[C@H]1N2C(=O)NCc1cc(C)oc1C(F)(F)F	-13.9%
Oc1cccc(Nc2nc(-c3ccccc3Cl)nc3ccccc23)c1	1.57%
O=C(COC(=O)c1cc2ccccc2o1)c1ccccc1	51.9%
CC(=O)Nc1cccc(NC(=O)c2cc3ccccc3o2)c1	32.4%
O=C(Nc1ccccc1)c1ccc(OC(=O)c2cc3ccccc3o2)cc1	45.2%
O=C(Nc1ccc(NC(=O)c2cc3ccccc3o2)cc1)c1ccco1	2.59%
Cc1ccnc(NC(=O)c2oc3ccccc3c2C)c1	20.3%
O=C(O)c1ccc(NC(=O)c2cc3ccccc3o2)cc1	19.5%
CC(C)C(=O)Nc1cccc(NC(=O)c2cc3ccccc3o2)c1	2.48%
Cc1ccc(C)c(NC(=O)c2cc3ccccc3o2)c1	75.5%
O=C(CSCc1cnn(-c2ccccc2)c1-n1cccc1)N1CCN(Cc2ccccc2)CC1	2.12%
C=CC[C@@H](CC(=O)N[C@H](CO)Cc1ccccc1)C(=O)N[C@@H](COC(=O)[C@@H](CC=C)CC(=O)OC(C)(C)C)Cc1c[nH]c2ccccc12	61%
CCN(Cc1ccccc1)C(=O)CSc1nc(C)cc(=O)[nH]1	10.7%
Nc1c(C(=O)Nc2cccc(F)c2)nnn1-c1cccc(C(F)(F)F)c1	-17.3%
COc1cc(C[C@@H]2C(=O)OC[C@H]2Cc2ccc(OC)c(OC)c2)ccc1O	-6.61%
O=S(=O)(NCC(c1ccco1)N1CCCCC1)c1ccccc1C(F)(F)F (centres undefined)	5.94%
Cc1ccc(C(=O)N(C)CCOc2ccccc2)cc1S(=O)(=O)N1CCCCC1	14.5%
O=C(NC1CCCCC1)C(c1cccs1)N(CCCN1CCOCC1)C(=O)c1ccc(-c2ccccc2)[nH]1 (centres undefined)	44.4%
COc1ccc(NC(=O)c2cc3ccccc3o2)cc1OC	53.8%

Compound	inhibition
CC(=O)c1ccc(NC(=O)c2cc3ccccc3o2)cc1	76.8%
Cc1ccc(C2=NN(CCC(=O)NCc3ccc4c(c3)OCO4)C(=O)CC2)cc1	4.59%
COCCN(C(=O)C1CCCO1)c1c(N)n(CC(C)C)c(=O)[nH]c1=O (centres undefined)	-18.2%
NC(=S)N/N=C/c1c(O)c(Br)cc2oc3c(c12)CCCC3	56.5%
Oc1ccc2oc3c(c2c1C=NCc1ccncc1)CCCC3	3.96%
Cc1nnc(SCC(=O)NNC(=O)c2ccco2)n1-c1cccc(Cl)c1	-5.26%
CCC(CC)C(=O)N=C1SC2CS(=O)(=O)CC2N1CCc1ccc(OC)c(OC)c1 (centres undefined)	-2.38%
Cn1nnnc1Sc1ncnc2scc(-c3ccccc3)c12	48.6%
Cn1nnnc1Sc1ncnc2scc(-c3ccc(-c4ccccc4)cc3)c12	77%
Nc1nc(SCCO)[nH]c(=O)c1NC(=O)c1ccco1	-5.12%
CCCCCN(C(=O)CCC(=O)OCCOc1ccccc1)c1c(N)n(CCCC)c(=O)[nH]c1=O	-0.11%
CCN1CCN(C(=O)c2cc3cc4ccc(OC)cc4nc3s2)CC1	18.5%
CCCCN(C)C(=O)c1cc2cc3ccc(OC)cc3nc2o1	71.6%
O=c1[nH]c(C2C3CC4CC(C3)CC2C4)nc2ccccc12 (centres undefined)	21.6%
COc1ccc(C(CC(=O)N2CCCC(C)C2)c2c(OC)cc(OC)c3ccc(=O)oc23)cc1 (centres undefined)	28.4%
Cc1ccc(S(=O)(=O)Nc2ncnc3ccccc23)cc1	-1.77%
CCCCn1c(SCC(=O)NCc2ccco2)nc2cc(S(N)(=O)=O)ccc21	1.57%
COc1ccc(C2=NN(C(=O)CSc3nc(=O)n4cc(C)ccc4n3)C(c3ccc(C)cc3)C2)cc1 (centres undefined)	38.7%
Cc1ccc2cc(C3CC(c4ccco4)=NN3C(=O)CCC(=O)O)c(Cl)nc2c1 (centres undefined)	2.6%
CCOC(=O)c1c(C)c(C(=O)NC(C)COC)c(C)n1CC (centres undefined)	-4.24%
O=c1c(C(c2ccc(Cl)cc2)c2c(O)nc3n(c2=O)CCCS3)c(O)nc2n1CCCS2	8.19%
N#Cc1c(-c2ccc(Cl)cc2)nc2n(c1=O)CCCS2	4.51%
O=C(N/N=C/c1ccc(O)c([N+](=O)[O-])c1)c1ccncc1	56.1%
O=C(N/N=C/c1ccc(-c2ccccc2[N+](=O)[O-])o1)c1cncc(Br)c1	11.6%
O=C(N/N=C/c1cccn1-c1ccc([N+](=O)[O-])cc1)c1cccnc1	-10.5%
Cc1ccc(C(=O)N/N=C\c2sccc2C)cn1	-5.99%

Compound	inhibition
O=C(N/N=C/c1ccc([N+](=O)[O-])cc1)c1cccnc1	-3.53%
Cc1ccc(C(=O)N/N=C\c2ccc([N+](=O)[O-])o2)cn1	70.4%
Cc1ccc(/C=N\NC(=O)c2cncc(Br)c2)o1	46.2%
O=C(N/N=C/c1ccccc1[N+](=O)[O-])c1ccncc1	35.4%
CCOc1ccc(C(=O)NC2CCN(C(=O)Nc3ccc(F)cc3)CC2)cc1	-4.31%
CN(c1ccccc1)S(=O)(=O)c1ccc(Cl)c(C(=O)NC2=NCCS2)c1	27.5%
O=C(Nc1nnc(C23CC4CC(CC(C4)C2)C3)s1)c1ccc(N2C(=O)CCC2=O)cc1	13.4%
COc1cc(NC(=S)N2CCOCC2)c(OC)cc1Cl	1.57%
CCOc1ccccc1NC(=O)C1CCCCN1S(=O)(=O)c1ccc(F)cc1 (centres undefined)	14.8%
COc1ccc(/C=C2\C(=O)NC(=O)N(Cc3ccccc3)C2=O)c(OC)c1OC	-15.4%
O=C(NCC(=O)N1CCN(Cc2ccc3c(c2)OCO3)CC1)c1ccccc1F	6.65%
N#C/C(N)=C(/C#N)N=Cc1cccc(Cl)c1	8.31%
CNC(=O)/C(C#N)=C/c1ccc(OCCOc2ccccc2)cc1	63.6%
CCOc1ccc(NC(=O)CCC(=O)N/N=C/c2ccc3c(c2)OCO3)cc1	12.5%
CCOc1ccc(/C=N/NC(=O)CCC(=O)Nc2ccc(F)cc2)cc1	1.12%
O=C(N/N=C/c1ccc(O)cc1)c1cncc(Br)c1	17.6%
O=C(N/N=C/c1ccc(Br)s1)c1cccc([N+](=O)[O-])c1	-22%
CCOc1ccc(NC(C)C(=O)N/N=C/c2ccc([N+](=O)[O-])cc2)cc1 (centres undefined)	7.41%
O=C(N/N=C/c1cccc([N+](=O)[O-])c1)c1cccc(Br)c1	-5.27%
Cn1cccc1/C=N\NC(=O)c1cncc(Br)c1	-6.5%
Cc1ccc(/C=N/NC(=O)C(C)Oc2ccccc2[N+](=O)[O-])s1 (centres undefined)	-10.9%
COC(=O)c1c(C)[nH]c(C(=O)CSc2nnnn2-c2ccccc2)c1C	-4%
O=C(COC(=O)c1ccccc1NC(=O)c1ccco1)NC1CCS(=O)(=O)C1 (centres undefined)	73.7%
O=C(COC(=O)C1CCN(C(=O)Nc2ccccc2)CC1)NCC(F)(F)F	-2.77%
CS(=O)(=O)N1CCC(C(=O)NCc2ccc(Cl)cc2)CC1	8.1%
COc1ccc(-n2nc3cc(C)c(NC(C)=O)cc3n2)cc1	1.69%
